How the values were obtained:
Her1-GFP homodimer = target: T1, Her1-GFP homodimer (zebrafish (Danio rerio), UniProt Q90463 1-328); test: MITOMI; PPARgamma-mCherry co-present (non-interacting control); TnT SP6 wheat germ expression extract on MITOMI chip, 3 h at room temperature; salt and pH not stated; PBS used for washing; high values mean tight binding; conditions: protein: ivt; tags: C-terminal GFP; chain copies: 2; label: Cy5; dsDNA, one strand shown
T1 sequence: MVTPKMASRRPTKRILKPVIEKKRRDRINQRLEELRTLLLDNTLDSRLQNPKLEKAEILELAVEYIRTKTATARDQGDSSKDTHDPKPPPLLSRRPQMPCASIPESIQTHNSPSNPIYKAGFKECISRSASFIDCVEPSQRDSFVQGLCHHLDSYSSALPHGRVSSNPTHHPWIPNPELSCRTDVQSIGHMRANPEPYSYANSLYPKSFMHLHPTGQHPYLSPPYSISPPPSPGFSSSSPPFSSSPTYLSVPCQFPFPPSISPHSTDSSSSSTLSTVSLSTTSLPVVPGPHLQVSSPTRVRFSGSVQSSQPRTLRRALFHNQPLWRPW

[1] = target: T2, Her7 (coupled to chip, Fig 2D);Hes6-mCherry (zebrafish (Danio rerio);zebrafish …, UniProt Q9I9K1;Q6P0J1 1-206;1-226, |); test: MITOMI; Her7:Hes6 heterodimer, Her7 coupled to chip and Hes6-mCherry in solution; TnT SP6 wheat germ expression extract on MITOMI chip, 3 h at room temperature; salt and pH not stated; PBS used for washing; high values mean tight binding; conditions: protein: ivt;ivt; copies: 1;1; label: Cy5; dsDNA, one strand shown
T2 sequence 1: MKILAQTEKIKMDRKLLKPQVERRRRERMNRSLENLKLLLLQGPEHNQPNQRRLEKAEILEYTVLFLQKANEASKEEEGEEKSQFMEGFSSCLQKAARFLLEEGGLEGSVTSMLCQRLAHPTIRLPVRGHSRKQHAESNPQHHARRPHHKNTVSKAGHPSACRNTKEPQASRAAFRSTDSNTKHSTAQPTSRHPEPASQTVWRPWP
T2 sequence 2: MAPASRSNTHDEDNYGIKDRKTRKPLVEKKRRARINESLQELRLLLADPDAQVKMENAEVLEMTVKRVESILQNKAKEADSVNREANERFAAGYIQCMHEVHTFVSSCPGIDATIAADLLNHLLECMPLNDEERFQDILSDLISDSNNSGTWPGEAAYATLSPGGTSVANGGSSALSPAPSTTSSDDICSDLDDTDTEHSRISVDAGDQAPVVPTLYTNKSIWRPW

| Sequence | binding signal (Her1-GFP homodimer) | binding signal [1] |
| --- | --- | --- |
| TGCCGCGTGCAC | 0.033 ± 0.00214 relative affinity (strongest site = 1) | 0.163 ± 0.00188 relative affinity (strongest site = 1) |
| CCGCGCGTGCCA | 0.279 ± 0.0129 relative affinity (strongest site = 1) | 0.516 ± 0.0179 relative affinity (strongest site = 1) |
| TGCCGCGTGCCG | 0.216 ± 0.0104 relative affinity (strongest site = 1) | 0.369 ± 0.00323 relative affinity (strongest site = 1) |
| CTGCTCGTGCTT | 0.0197 ± 0.00116 relative affinity (strongest site = 1) | 0.103 ± 0.00315 relative affinity (strongest site = 1) |
| CGGCGCGTGCCA | 0.73 ± 0.0316 relative affinity (strongest site = 1) | 0.959 ± 0.0356 relative affinity (strongest site = 1) |
| AAACACGAGCCA | 0.0562 ± 0.00247 relative affinity (strongest site = 1) | 0.208 ± 0.00306 relative affinity (strongest site = 1) |
| GCGCTCGTGCGC | 0.0291 ± 0.00508 relative affinity (strongest site = 1) | 0.0861 ± 0.00202 relative affinity (strongest site = 1) |
| GTACACGTGGCG | 0.237 ± 0.00793 relative affinity (strongest site = 1) | 0.275 ± 0.00281 relative affinity (strongest site = 1) |
| AGCCTCGTGTAA | 0.0363 ± 0.00627 relative affinity (strongest site = 1) | 0.0516 ± 0.00244 relative affinity (strongest site = 1) |
| GGGCGCGTGCCG | 0.576 ± 0.0101 relative affinity (strongest site = 1) | 0.748 ± 0.021 relative affinity (strongest site = 1) |
| TTCCACGAGAAA | 0.0129 ± 0.000672 relative affinity (strongest site = 1) | 0.0286 ± 0.00127 relative affinity (strongest site = 1) |
| GGGCACGTGCGC | 0.406 ± 0.00899 relative affinity (strongest site = 1) | 0.542 ± 0.0166 relative affinity (strongest site = 1) |
| CAGCGCGTGCCT | 0.227 ± 0.0107 relative affinity (strongest site = 1) | 0.4636 ± 0.00426 relative affinity (strongest site = 1) |
| GTTCGCGTGTGC | 0.0452 ± 0.00123 relative affinity (strongest site = 1) | 0.1 ± 0.00206 relative affinity (strongest site = 1) |
| GTTCACGTGTGC | 0.0341 ± 0.00138 relative affinity (strongest site = 1) | 0.102 ± 0.00486 relative affinity (strongest site = 1) |
| CAGCGCGTGTGC | 0.057 ± 0.0015 relative affinity (strongest site = 1) | 0.179 ± 0.00225 relative affinity (strongest site = 1) |
| CTCCTCGTGTTG | 0.0177 ± 0.000557 relative affinity (strongest site = 1) | 0.0605 ± 0.00276 relative affinity (strongest site = 1) |
| CTCCACGTGCCC | 0.269 ± 0.00665 relative affinity (strongest site = 1) | 0.297 ± 0.00926 relative affinity (strongest site = 1) |
| GCCCACGGGCCC | 0.144 ± 0.0313 relative affinity (strongest site = 1) | 0.0279 ± 0.00171 relative affinity (strongest site = 1) |
| TGGCACGTGTCC | 1 ± 0.0321 relative affinity (strongest site = 1) | 1 ± 0.0512 relative affinity (strongest site = 1) |
| AGGCGCGTGGTG | 0.077 ± 0.00506 relative affinity (strongest site = 1) | 0.157 ± 0.00403 relative affinity (strongest site = 1) |
| CGACACGTGCTC | 0.416 ± 0.00933 relative affinity (strongest site = 1) | 0.638 ± 0.0296 relative affinity (strongest site = 1) |

| Sequence | binding signal (Her1-GFP homodimer) | binding signal [1] |
| --- | --- | --- |
| ATCCACGTGTCC | 0.303 ± 0.0145 relative affinity (strongest site = 1) | 0.256 ± 0.00386 relative affinity (strongest site = 1) |
| GTTCTCGTGTTT | 0.0171 ± 0.0014 relative affinity (strongest site = 1) | 0.0265 ± 0.0016 relative affinity (strongest site = 1) |
| CAGCACGTGTCT | 0.456 ± 0.0098 relative affinity (strongest site = 1) | 0.679 ± 0.014 relative affinity (strongest site = 1) |
| TTGCACGTGTAC | 0.0556 ± 0.0021 relative affinity (strongest site = 1) | 0.178 ± 0.00237 relative affinity (strongest site = 1) |
| GGTCGCGTGTGC | 0.181 ± 0.0115 relative affinity (strongest site = 1) | 0.182 ± 0.00317 relative affinity (strongest site = 1) |
| GCCCACGCGCCG | 0.119 ± 0.00729 relative affinity (strongest site = 1) | 0.168 ± 0.00251 relative affinity (strongest site = 1) |
| AAGCACGTGATC | 0.0423 ± 0.00127 relative affinity (strongest site = 1) | 0.0912 ± 0.0018 relative affinity (strongest site = 1) |
| TTGCTCGTGCTT | 0.0235 ± 0.00192 relative affinity (strongest site = 1) | 0.109 ± 0.00195 relative affinity (strongest site = 1) |
| AGACACGCGCTA | 0.118 ± 0.00385 relative affinity (strongest site = 1) | 0.2749 ± 0.00267 relative affinity (strongest site = 1) |
| TATCTCGTGCTG | 0.029 ± 0.0011 relative affinity (strongest site = 1) | 0.0758 ± 0.00824 relative affinity (strongest site = 1) |
| TCCCACGGGATT | 0.0209 ± 0.00257 relative affinity (strongest site = 1) | 0.0207 ± 0.00168 relative affinity (strongest site = 1) |
| CAACACGGGGTG | 0.026 ± 0.00978 relative affinity (strongest site = 1) | 0.0311 ± 0.0032 relative affinity (strongest site = 1) |
| CATCACGTGAAA | 0.018 ± 0.00636 relative affinity (strongest site = 1) | 0.0344 ± 0.00348 relative affinity (strongest site = 1) |
| TGACGCGTGTGA | 0.118 ± 0.00595 relative affinity (strongest site = 1) | 0.387 ± 0.0053 relative affinity (strongest site = 1) |
| TTCCACGGGTCT | 0.0411 ± 0.00212 relative affinity (strongest site = 1) | 0.0587 ± 0.00207 relative affinity (strongest site = 1) |
| ATACACAGTGCGC | 0.0128 ± 0.000425 relative affinity (strongest site = 1) | 0.0208 ± 0.0021 relative affinity (strongest site = 1) |
| CGACACGCGGTG | 0.0408 ± 0.00225 relative affinity (strongest site = 1) | 0.0849 ± 0.00174 relative affinity (strongest site = 1) |
| CTGCACGTGCAT | 0.0391 ± 0.00232 relative affinity (strongest site = 1) | 0.158 ± 0.00223 relative affinity (strongest site = 1) |
| TGTCGCGTGCCA | 0.597 ± 0.0246 relative affinity (strongest site = 1) | 0.531 ± 0.00964 relative affinity (strongest site = 1) |
| AGCCACGTGGCT | 0.57 ± 0.0193 relative affinity (strongest site = 1) | 0.347 ± 0.00813 relative affinity (strongest site = 1) |
| TCACACCTGTGCAG |  | 0.02 ± 0.00133 relative affinity (strongest site = 1) |

From paper PMC3404119, “Topology and Dynamics of the Zebrafish Segmentation Clock Core Circuit”
